Screening results: PubChem, The Scripps Research Institute Molecular Screening Center
Sampled rows, rich in hits. Any-hit rate of the full collection: about 2.8%.
MsrA inhibitor = inhibits bovine methionine sulfoxide reductase A; purified bovine MsrA, absorbance read-out; inhibition, % at 15.5 µM; AID 651718; actives 0.75% (n = 360,000); in the data active = inhibition above about 4.5%;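 note: 0% = vehicle wells with enzyme and 100% = reference inhibitor wells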
SMARCA2 activ = activators of SMARCA2 function; MG213 cells, MMTV-luciferase reporter, dexamethasone, overnight; AID 652017; actives 1% (n = 370,000); activation, % at 9.1 µM; in the data active = activation above about 7.8%;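 note: 0% = vehicle wells and 100% = reference activator wells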
KLK7 zymogen act = proKLK7 (human) activation, primary screen. activation, % at 7 µM. AID 652039. actives 0.9% (n = 370,000). P49862. purified proKLK7, EDANS-DABCYL substrate fluorescence; 100% is mature enzyme control, 0% vehicle;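 active = activation above the mean of all tested compounds plus 3 SD, computed per campaign excluding outliers beyond control limits, cut at about 13% in these data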
Target sequence (P49862 whole entry, looked up): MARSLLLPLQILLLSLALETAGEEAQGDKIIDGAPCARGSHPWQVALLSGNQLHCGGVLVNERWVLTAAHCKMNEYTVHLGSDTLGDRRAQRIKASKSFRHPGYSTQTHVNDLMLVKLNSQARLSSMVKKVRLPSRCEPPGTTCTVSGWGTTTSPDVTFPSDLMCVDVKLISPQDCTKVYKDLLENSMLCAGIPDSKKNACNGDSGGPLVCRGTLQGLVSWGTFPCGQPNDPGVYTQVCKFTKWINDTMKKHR
MsrA act = activates bovine MsrA enzyme. purified bovine MsrA, absorbance read-out. activation, % at 10.6 µM. actives 0.3% (n = 360,000); in the data active = activation above about 7.5%;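 note: 0% = vehicle and 100% = reference activator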
SMARCA2 conf = confirmation of SMARCA2 (BRM) function activators | shares compounds with SMARCA2 activ | actives 30% (n = 3,500) | activation, % at 9.1 µM | MG213 cells, MMTV-luciferase with dexamethasone, luminescence, overnight; MG213 cells expressing E1A, Rb sequestered; DMSO wells 0%, reference activator 100%;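 active = activation above its plate's cutoff, the mean activation of tested wells plus 3 SD, cut at about 7.9% in these data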
GAL4-VP16 Luc = GAL4-VP16 reporter activation counter-screen; HEK293 GAL4-VP16 pG5luc reporter, luciferase luminescence; scaled: DMSO wells 0%, SAHA wells 100%; activation, % at 9.1 µM; shares compounds with SMARCA2 activ; actives 41% (n = 3,500);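 active = activation above the solvent-only control well mean plus 3 SD, averaged across control plates, cut at about 5.2% in these data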
* hit, by the source's call.

How did CCC(=O)Nc1cccc(-c2cn3ccsc3n2)c1 do in these assays?
MsrA inhibitor: 1.5; SMARCA2 activ: 3.3; KLK7 zymogen act: 0.8; MsrA act: -3.2

Results for COc1ccc(Oc2coc3cc(OC(=O)N4CCOCC4)ccc3c2=O)cc1 ?
MsrA inhibitor: 0.3; SMARCA2 activ: -3.6; KLK7 zymogen act: 0.2; MsrA act: -3.8

What do the screens show for `CN(C)c1ccc(CC(=O)N2CCCC(c3cc(C(=O)Nc4ccc(F)c(Cl)c4)no3)C2)cc1` (configuration not stated)?
MsrA inhibitor: -0.1; SMARCA2 activ: -3.4; KLK7 zymogen act: 0.3; MsrA act: -1.6

What do the screens show for `Cc1onc(-c2c(F)cccc2Cl)c1C(=O)NC(=S)NC1CCS(=O)(=O)C1` (configuration not stated)?
MsrA inhibitor: 0.5; SMARCA2 activ: 15.5*; KLK7 zymogen act: -0.5; MsrA act: -1.2; SMARCA2 conf: 0.1; GAL4-VP16 Luc: 0.5

How did CN(C)c1ccc(-c2ccc3c(=O)c4ccccc4n(C)c3c2)cn1 do in these assays?
MsrA inhibitor: -0.5; SMARCA2 activ: 8.5*; KLK7 zymogen act: -1.9; MsrA act: -3.0; SMARCA2 conf: 9.8*; GAL4-VP16 Luc: 10.8*

How did O=C(c1ccc(Cl)c([N+](=O)[O-])c1)N(Cc1cccc(Cl)c1)C1CCS(=O)(=O)C1 (configuration not stated) do in these assays?
MsrA inhibitor: -0.3; SMARCA2 activ: 10.1*; KLK7 zymogen act: 0.7; MsrA act: 2.1; SMARCA2 conf: -4.2; GAL4-VP16 Luc: 0.9

How did CCCc1nc(-c2cc3ccc(C)cc3[nH]c2=O)no1 do in these assays?
MsrA inhibitor: 1.6; SMARCA2 activ: 9.2*; KLK7 zymogen act: 1.9; MsrA act: 1.8; SMARCA2 conf: -0.6; GAL4-VP16 Luc: 2.0

What do the screens show for `Cc1[nH]n(-c2ccccc2)c(=O)c1/C=N/O`?
MsrA inhibitor: 2.1; SMARCA2 activ: -1.5; KLK7 zymogen act: 0.3; MsrA act: -1.7

What do the screens show for `COc1ccc(-c2c(C)oc3c(CN4CCOCC4)c(O)ccc3c2=O)cc1OC`?
MsrA inhibitor: 0.6; SMARCA2 activ: 0.8; KLK7 zymogen act: 12.0; MsrA act: -12.1

How did Cc1cc(C(=O)NC2CCCCC2)c(C)n1-c1ccc(F)cc1 do in these assays?
MsrA inhibitor: -0.4; SMARCA2 activ: 8.0*; KLK7 zymogen act: -0.2; MsrA act: -5.3; SMARCA2 conf: 5.2; GAL4-VP16 Luc: 10.7*

What do the screens show for `Cc1ccccc1Cn1cc(CN2[C@@H](CC(C)C)COc3cc(Br)ccc3S2(=O)=O)nn1`?
SMARCA2 activ: -1.3; KLK7 zymogen act: 0.1

What do the screens show for `COCCNC(=O)C1(C)CCCN(Cc2ccc(Cl)nc2)C1` (configuration not stated)?
MsrA act: -2.2

What do the screens show for `Cc1c(Cl)cccc1NC(CC(=O)c1ccccc1)C(=O)O` (configuration not stated)?
MsrA inhibitor: -0.4; SMARCA2 activ: 9.7*; KLK7 zymogen act: 0.4; MsrA act: -8.7; SMARCA2 conf: 7.2; GAL4-VP16 Luc: 3.2

How did COc1cccc(C(=O)Nc2nnc(-c3cccs3)s2)c1 do in these assays?
MsrA inhibitor: -0.3; SMARCA2 activ: 8.3*; KLK7 zymogen act: -0.1; MsrA act: -0.8; SMARCA2 conf: 11.6*; GAL4-VP16 Luc: 13.5*

Results for Nc1[nH]c(C(=O)c2ccccc2)c(-c2ccc(Br)cc2)c1C(=O)c1ccccc1 ?
MsrA inhibitor: 0.2; SMARCA2 activ: 5.0; KLK7 zymogen act: -0.7

What do the screens show for `COC(=O)C1=C(C)N(Cc2cccc(C(F)(F)F)c2)C(=NCc2cc(OC)c(OC)c(OC)c2)NC1c1cccc(Cl)c1` (configuration not stated)?
MsrA inhibitor: -0.2; SMARCA2 activ: -3.4; KLK7 zymogen act: -0.2

Results for Cc1ccc(NC(=O)c2ccccc2)s1 ?
MsrA inhibitor: 1.9; SMARCA2 activ: -0.1; KLK7 zymogen act: -0.2; MsrA act: -3.7

What do the screens show for `CS(=O)(=O)NN1C(=O)c2ccccc2NC1c1cccc2cccnc12` (configuration not stated)?
MsrA inhibitor: 1.8; SMARCA2 activ: -3.5; KLK7 zymogen act: 4.2; MsrA act: -1.0

How did COC(=O)[C@]12C[C@H](CC(=O)N3CCC(c4ccccc4)CC3)C(=O)N(Cc3ccccc3)C1=C[C@H](C1CCCC1)O[C@@H]2C do in these assays?
MsrA inhibitor: 0.3; SMARCA2 activ: -4.7; KLK7 zymogen act: 1.1
